HT1080NT lethal = qHTS for induction of synthetic lethality in tumor cells producing 2HG: qHTS for the HT-1080-NT fibrosarcoma cell line | HT-1080-NT fibrosarcoma viability, CellTiter-Glo ATP luminescence, 48 h | Potency, µM (highest dose often 46.1 µM), for inactives: at the highest dose activity, negative = less viability, usual class: cytotoxic | 360,000 compounds, 1.6% hits;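 also: NT is the 2HG producing partner of a matched IDH1 knockdown line; potency is read from the fitted curve at half-maximal effect; 0% = DMSO-treated cells and -100% = media-only wells without cells; nearly all actives have a fitted effect of over 55% in size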
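750 cells/well, RPMI + 5% FBS; 2 h settle, compound pin-transfer, 48 h at 37 degrees C. CellTiter-Glo 10 min RT, luminescence. Normalized to DMSO and media-only wells.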
HT1080 IDH1KD tx = qHTS for induction of synthetic lethality in tumor cells producing 2HG: qHTS for the HT-1080-IDH1KD cell line | HT-1080 IDH1 knockdown viability, ATP luminescence, 48 h | AID 686971, 2013 | Potency, µM (doses to about 46.1 µM), for the others: top-dose activity, negative = toxicity, actives largely listed as cytotoxic | 360,000 compounds, 2% hits;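 also: potency is read from the fitted curve at half-maximal effect; 0% = DMSO wells and -100% = cell-free medium wells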
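In this qHTS, HT-1080 cells depleted of IDH1 are exposed for 48 h at 37 °C to compound titrations. Toxicity is scored from CellTiter-Glo luminescence, with DMSO as full viability and medium alone as none.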
IL-1B inflam inh = qHTS for Inhibitors of Inflammasome Signaling: IL-1-beta AlphaLISA Primary Screen; THP-1 LPS/ATP IL-1B secretion, AlphaLISA, 16 h; active compounds read low; activity change, % at 57.5 µM; 360,000 compounds, 4.7% hits; in the data active = activity change below about -50%; inconclusive = mostly about -30% to -49%
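THP-1 cells pretreated 1 hr with compounds (up to 57.5 uM final), then stimulated with LPS (250 ng/mL final) plus ATP (1.25 mM final); secreted IL-1B measured by AlphaLISA after 16 hr, decreased signal indicating inhibition.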
uPA surface inh = qHTS for Inhibitors of Cell Surface uPA Generation; cell surface uPA generation assay, qHTS; Potency, µM (titrated, usually from 38.3 µM), without a hit: at the top dose activity change, negative = inhibition, most hits filed as inhibitors; 330,000 compounds, 0.31% hits; AID 540303, 2011; active = well fitted inhibition curve with a large enough effect; inconclusive = small, poorly fitted or top-dose-only effect; inactive = no such curve, though single readings can be large or run the other way; tested in mouse RAW 264.7 cells; also: potency is read from the fitted curve at half-maximal effect; nearly all actives have a fitted effect of over 55% in size
DT40 TDP1 no CPT = qHTS for Inhibitors of human tyrosyl-DNA phosphodiesterase 1 (TDP1): qHTS in cells in absence of CPT; AID 686978, 2013; 420,000 compounds, 15% hits; DT40 Tdp1-/- hTDP1 cells, no CPT, ATP luminescence, 48 h; Potency, µM (titrated, usually from 46.2 µM), for the others: top-dose activity change, negative = growth inhibition, usual class: inhibitors; also: potency is read from the fitted curve at half-maximal effect; nearly all actives have a fitted effect of over 55% in size
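Readout: luminescence from CellTiter-Glo after 30 min in the dark at RT. Cells: DT40 Tdp1-/- with stable hTDP1, 400/well. Exposure: compounds alone, ≥48 hr, 37 °C.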
TDP1 cell CPT = qHTS for Inhibitors of human tyrosyl-DNA phosphodiesterase 1 (TDP1): qHTS in cells in presence of CPT | 420,000 compounds, 12% hits | Potency, µM (top dose mostly 46.2 µM), for the others: at the highest dose activity change, negative = growth inhibition, usual class: inhibitors | chicken DT40 Tdp1-/-;hTDP1 cells + 20 nM CPT, ATP luminescence, 48 h; also: potency is read from the fitted curve at half-maximal effect; nearly all actives have a fitted effect of over 55% in size
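Chicken DT40 Tdp1-/- cells complemented with human TDP1, 400 cells/well, exposed to compounds plus 20 nM camptothecin for at least 48 h at 37 C; viability read as ATP content by CellTiter-Glo luminescence.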
* hit, by the source's call; u = inconclusive; x = no result shown; [ ] = remark or other dose. Rows were chosen to be rich in hits. Some 19% of all compounds tested hit in one or more screens of this group. Unless noted, calls follow the shape of the dose curve; as a rule, active = well fitted curve in the direction sought with a large enough effect; inconclusive = small, poorly fitted or top-dose-only effect, or another doubt; inactive = no such curve, though single readings can be large; an effect the other way counts as inactive or inconclusive. Unless noted, % is scaled to controls: 0 for no effect and ±100 for the full control effect.

SMILES | HT1080NT lethal | HT1080 IDH1KD tx | IL-1B inflam inh | uPA surface inh | DT40 TDP1 no CPT | TDP1 cell CPT
Cc1cc(Br)ccc1NC(=O)C1C2CCC(O2)C1C(=O)O (centres undefined) | 16% | 3% | 43 | -15% | -23% | 3%
COc1ccc(Cn2cc(CN(C)C3CN(Cc4cn(Cc5ccc(OC)cc5)nn4)S(=O)(=O)C3)nn2)cc1 (centres undefined) | 1% | -1% | -7 | x | -30% | -4%
O=C1c2c(O)cccc2[C@H]([C@@H]2O[C@H](CO)[C@@H](O)[C@H](O)[C@H]2O)c2cc(CO)cc(O)c21 | x | x | x | x | 0% | -18%
O=C(Nc1ccc2c(c1)OCCO2)c1cc(-c2ccccc2)nc2ccccc12 | -17% | -25% | -19 | 12% | 23µM* | u
O=C(Nc1ccc(OCc2ccccc2)cc1)Nc1nnc([C@H]2C[C@H](O)[C@@H](CO)O2)s1 | -1% | 2% | 178 | x | u | u
CCCC[n+]1c(/C=C/c2c(OC)cc(OC)cc2OC)ccc2ccccc21 | x | x | x | x | 0.089µM* | 0.32µM*
Cc1ccc2c(c1)C(=O)C(=O)N2c1ccc(Cl)cc1 | 3% | -1% | -2 | 9% | u | u
COc1ccc(NC(=S)N2CCC(NC(=O)c3ccco3)CC2)cc1 | -3% | 11% | 2 | 1% | -7% | 4%
O=C(Nc1cccs1)Nc1cc(C(F)(F)F)ccc1Cl | x | x | x | x | 16µM* | u
COc1ccc(Cc2nnc(SCC(=O)c3ccc(OC)cc3)o2)cc1 | 0% | 19% | u | -8% | u | u
CC(=O)c1cccc(NC(=O)Nc2cnn(Cc3ccc(Cl)cc3Cl)c2)c1 | u | 14µM* | u | x | u | u
COc1cc(C(=O)O/N=C2\C=CC(=O)C=C2C)cc(OC)c1OC | 5% | 15% | 24 | u | u | 12µM*
CCN1CCN(S(=O)(=O)c2ccc(Cl)c(C(=O)N(C)C(c3ccccc3)c3ccccc3)c2)CC1 | -26% | -22% | -75* | -2% | u | u
Cc1ccc(C2CC(=O)c3cnc(N4CCN(c5ccccc5)CC4)nc3C2)cc1 (centres undefined) | 8% | 13% | 12 | -2% | 16µM* | u
Cc1ccc(C)c(NC(=O)c2cnn(-c3ccccc3)c2C)c1 | -5% | -4% | -58* | -2% | u | u
O=C(CCN1CCN(c2ccccc2)CC1)c1ccc(Cl)cc1 | -8% | -7% | -7 | -8% | 6.5µM* | 5.2µM*
COC(=O)CN(c1cc([N+](=O)[O-])ccc1OC)S(C)(=O)=O | 17% | 13% | -27 | 1% | -7% | 27%
N#Cc1nc(-c2ccccc2)cc(-c2ccccc2)n1 | 6% | 17% | x | x | u | u
O=C1C(=Cc2cccc(F)c2)Cc2ccccc21 | 2% | 0% | 22 | x | u | -20%
Cc1ccc(C2C(=O)N(C3CCCCCC3)CC(=O)N2C(C)C)cc1 (centres undefined) | x | x | x | x | 26µM* | u
CCn1c(-c2ccccc2F)nc2cc(NC(C)=O)cc(C(=O)N(C)Cc3cn(C)nc3C)c21 | x | x | x | x | -14% | 24%[9.04 µM]
COc1ccc(CNC(=S)Nc2ccc3nc(N4CCOCC4)cc(C)c3c2)cc1 | -4% | -11% | 0 | u | u | 21µM*
O=C(NCCN1CCCC(O)C1)c1cc(COc2cccc(C(F)(F)F)c2)on1 (centres undefined) | -15% | 5% | 20 | x | u | -26%
Cc1ccc(-c2sc(C(=O)NN)c(C)c2C#N)cc1 | u | u | 57 | -29% | u | u
O=C(CN1CCc2ccccc2C1)Nc1cc(S(=O)(=O)N2CCOCC2)ccc1N1CCOCC1 | -1% | -4% | -6 | 0% | 23µM* | 9.2µM*
COc1cc(/C=N/Nc2ccccc2)ccc1OC(=O)c1cccs1 | -25% | u | 6 | 5% | -2% | -7%

High-throughput results (PubChem BioAssay)
